# In publication PMC5540273 (PLoS ONE, 2017):
# Like-named read-outs stand apart in the source and are kept apart here.
# Key:
# Conditions in all cases: n = 1
# DAPK2 = tested on: DAPK2
# DAPK3 = tested on: DAPK3
# DCAMKL1 = tested on: T1, DCAMKL1
# T1 construct: gene DCLK1
# DCAMKL2 = tested on: T2, DCAMKL2
# T2 construct: gene DCLK2
# DCAMKL3 = tested on: T3, DCAMKL3
# T3 construct: gene DCLK3
# DDR1 = tested on: DDR1
# DDR2 = tested on: DDR2
# DLK = tested on: T4, DLK
# T4 construct: gene MAP3K12
# DMPK2 = tested on: T5, DMPK2
# T5 construct: gene CDC42BPG
# DMPK = tested on: DMPK
# DRAK1 = tested on: T6, DRAK1
# T6 construct: gene STK17A
# DRAK2 = tested on: T7, DRAK2
# T7 construct: gene STK17B
# DYRK1A = tested on: DYRK1A
# DYRK1B = tested on: DYRK1B
# DYRK2 = tested on: DYRK2
# EGFR = tested on: EGFR
# EIF2AK1 = tested on: EIF2AK1
# EPHA1 = tested on: EPHA1
# EPHA2 = tested on: EPHA2
# EPHA3 = tested on: EPHA3
# [1] = concentration: 1 μM, replicates: in singlicate
# 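Also: KINOMEscan kinase panel screen.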
structure (smiles),measurement,setting,value
O=c1cc(N2CCOCC2)nc2n(Cc3cccc(Cl)c3Cl)ccn12 [GSK2286295],%Inh,DAPK2; [1],7%
same,%Inh,DAPK3; [1],15%
same,%Inh,DCAMKL1; [1],5%
same,%Inh,DCAMKL2; [1],0%
same,%Inh,DCAMKL3; [1],20%
same,%Inh,DDR1; [1],0%
same,%Inh,DDR2; [1],0%
same,%Inh,DLK; [1],0%
same,%Inh,DMPK2; [1],0%
same,%Inh,DMPK; [1],3%
same,%Inh,DRAK1; [1],0%
same,%Inh,DRAK2; [1],0%
same,%Inh,DYRK1A; [1],14%
same,%Inh,DYRK1B; [1],30%
same,%Inh,DYRK2; [1],21%
same,%Inh,EGFR; [1],20%
same,%Inh,EIF2AK1; [1],0%
same,%Inh,EPHA1; [1],0%
same,%Inh,EPHA2; [1],4%
same,%Inh,EPHA3; [1],18%
COc1cc2ncnc(Nc3ccc4nc(-c5ccccc5)[nH]c4c3)c2cc1OC.Cl [GW282450],%Inh,DAPK2; [1],15%
same,%Inh,DAPK3; [1],13%
same,%Inh,DCAMKL1; [1],8%
same,%Inh,DCAMKL2; [1],0%
same,%Inh,DCAMKL3; [1],0%
same,%Inh,DDR1; [1],0%
same,%Inh,DDR2; [1],0%
same,%Inh,DLK; [1],7%
same,%Inh,DMPK2; [1],0%
same,%Inh,DMPK; [1],0%
same,%Inh,DRAK1; [1],0%
same,%Inh,DRAK2; [1],0%
same,%Inh,DYRK1A; [1],13%
same,%Inh,DYRK1B; [1],0%
same,%Inh,DYRK2; [1],19%
same,%Inh,EGFR; [1],59%
same,%Inh,EIF2AK1; [1],6%
same,%Inh,EPHA1; [1],10%
same,%Inh,EPHA2; [1],0%
same,%Inh,EPHA3; [1],31%
CS(=O)(=O)c1ccc(-c2nc3n(c2-c2ccncc2)CCC3)cc1 [SKF-105942],%Inh,DAPK2; [1],0%
same,%Inh,DAPK3; [1],22%
same,%Inh,DCAMKL1; [1],21%
same,%Inh,DCAMKL2; [1],13%
same,%Inh,DCAMKL3; [1],20%
same,%Inh,DDR1; [1],0%
same,%Inh,DDR2; [1],7%
same,%Inh,DLK; [1],0%
same,%Inh,DMPK2; [1],0%
same,%Inh,DMPK; [1],0%
same,%Inh,DRAK1; [1],0%
same,%Inh,DRAK2; [1],0%
same,%Inh,DYRK1A; [1],20%
same,%Inh,DYRK1B; [1],0%
same,%Inh,DYRK2; [1],5%
same,%Inh,EGFR; [1],5%
same,%Inh,EIF2AK1; [1],13%
same,%Inh,EPHA1; [1],1%
same,%Inh,EPHA2; [1],6%
same,%Inh,EPHA3; [1],0%
Cl.c1ccc(-c2n[nH]cc2-c2ccnc(-c3ccc(CN4CCOCC4)cc3)c2)nc1 [GW776245],%Inh,DAPK2; [1],12%
same,%Inh,DAPK3; [1],4%
same,%Inh,DCAMKL1; [1],38%
same,%Inh,DCAMKL2; [1],16%
same,%Inh,DCAMKL3; [1],12%
same,%Inh,DDR1; [1],0%
same,%Inh,DDR2; [1],34%
same,%Inh,DLK; [1],0%
same,%Inh,DMPK2; [1],9%
same,%Inh,DMPK; [1],0%
same,%Inh,DRAK1; [1],0%
same,%Inh,DRAK2; [1],20%
same,%Inh,DYRK1A; [1],0%
same,%Inh,DYRK1B; [1],0%
same,%Inh,DYRK2; [1],0%
same,%Inh,EGFR; [1],34%
same,%Inh,EIF2AK1; [1],0%
same,%Inh,EPHA1; [1],7%
same,%Inh,EPHA2; [1],6%
same,%Inh,EPHA3; [1],1%
Cc1nnc(-c2ccc3occ(-c4ccc(S(C)=O)cc4)c3c2)[nH]1 (centres unmarked),%Inh,DAPK2; [1],5%
same,%Inh,DAPK3; [1],10%
same,%Inh,DCAMKL1; [1],0%
same,%Inh,DCAMKL2; [1],0%
same,%Inh,DCAMKL3; [1],0%
same,%Inh,DDR1; [1],0%
same,%Inh,DDR2; [1],5%
same,%Inh,DLK; [1],0%
same,%Inh,DMPK2; [1],6%
same,%Inh,DMPK; [1],0%
same,%Inh,DRAK1; [1],26%
same,%Inh,DRAK2; [1],41%
same,%Inh,DYRK1A; [1],19%
same,%Inh,DYRK1B; [1],7%
same,%Inh,DYRK2; [1],45%
same,%Inh,EGFR; [1],0%
same,%Inh,EIF2AK1; [1],0%
same,%Inh,EPHA1; [1],0%
same,%Inh,EPHA2; [1],0%
same,%Inh,EPHA3; [1],0%
Cc1cc(N2Cc3ccccc3C2)nc(Nc2ccc(S(=O)(=O)N3CCOCC3)cc2)n1.Cl [GSK1669917],%Inh,DAPK2; [1],5%
same,%Inh,DAPK3; [1],100%
same,%Inh,DCAMKL1; [1],21%
same,%Inh,DCAMKL2; [1],0%
same,%Inh,DCAMKL3; [1],0%
same,%Inh,DDR1; [1],0%
same,%Inh,DDR2; [1],9%
same,%Inh,DLK; [1],2%
same,%Inh,DMPK2; [1],1%
same,%Inh,DMPK; [1],0%
same,%Inh,DRAK1; [1],17%
same,%Inh,DRAK2; [1],0%
same,%Inh,DYRK1A; [1],11%
same,%Inh,DYRK1B; [1],19%
same,%Inh,DYRK2; [1],0%
same,%Inh,EGFR; [1],23%
same,%Inh,EIF2AK1; [1],0%
same,%Inh,EPHA1; [1],0%
same,%Inh,EPHA2; [1],19%
same,%Inh,EPHA3; [1],0%
Cc1ccc(NC(=O)Nc2cccc(C(F)(F)F)c2)cc1 [GSK955403],%Inh,DAPK2; 1 µM,3%
same,%Inh,DAPK3; 1 µM,24%
same,%Inh,DCAMKL1; 1 µM,0%
same,%Inh,DCAMKL2; 1 µM,0%
same,%Inh,DCAMKL3; 1 µM,13%
same,%Inh,DDR1; 1 µM,43%
same,%Inh,DDR2; 1 µM,65%
same,%Inh,DLK; 1 µM,0%
same,%Inh,DMPK2; 1 µM,0%
same,%Inh,DMPK; 1 µM,0%
same,%Inh,DRAK1; 1 µM,15%
same,%Inh,DRAK2; 1 µM,0%
same,%Inh,DYRK1A; 1 µM,0%
same,%Inh,DYRK1B; 1 µM,0%
same,%Inh,DYRK2; 1 µM,0%
same,%Inh,EGFR; 1 µM,0%
same,%Inh,EIF2AK1; 1 µM,0%
same,%Inh,EPHA1; 1 µM,17%
same,%Inh,EPHA2; 1 µM,0%
same,%Inh,EPHA3; 1 µM,0%
